Compound activity as filed in PubChem.
m5-HT2A agonist: mouse Htr2a agonists via beta-arrestin recruitment, primary screen, cell-based, luminescence. actives 0.66% (n = 360,000). 5-hydroxytryptamine receptor 2A (Mus musculus), P35363. CHO-K1 mHTR2A beta-arrestin complementation; percent of 30 µM serotonin response. activation, % at 7.6 µM. AID 624169, 2012;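 active means activation above a run cutoff, the mean activation of all tested compounds plus 3 SD, cut at about 14% in these data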
VLA-4 inh: inhibition in human VLA-4 binding assay, primary screen, VLA-4 allosteric modulator project, MLPCN library, flow cytometry, VLA-4 expressing cells; ligand binding flow cytometry; inhibition, % (about 7 µM as worked out from the volumes in the protocol); actives 0.2% (n = 330,000); in the data active means inhibition above about 50%
MEX-5 binding: MEX-5 zinc finger RNA-binding disruptors – biochemical, C. elegans, fluorescence polarization, MLPCN library, primary screen; Zinc finger protein mex-5 (Caenorhabditis elegans), Q9XUB2; actives 0.38% (n = 300,000); activity score (negative = inhibition of binding), % at 10 µM; MEX-5/FITC-TCR2 RNA binding; stronger effect = lower value;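 active means inhibition past about -25% in most replicates, and total fluorescence under double the plate's negative control median, limit read from the data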
JMJD2C inh: inhibitors of GASC-1 histone demethylase, primary screen, biochemical, fluorescence, DELFIA europium; inhibition, % at 2.35 µM; GST-JMJD2C(1-420) H3K9me3 demethylation; actives 0.069% (n = 330,000); AID 2099, 2009;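 active means more than half of a compound's replicate wells show inhibition beyond 50%, single wells judged on their own value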;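 further: signal counts dimethyl H3K9 product captured on neutravidin plate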
Exocytosis inh: LAMP-1 surface exposure blockers, TALL-104 cells – cell-based, flow cytometry, MLPCN library, primary screen; TALL-104 LAMP-1 surface exposure; cells stimulated with thapsigargin and PMA; inhibition, % at 10 µM; actives 0.66% (n = 360,000);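 active means inhibition above about 55%, limit read from the data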
V-ATPase pH: regulators of yeast V-ATPase proton pumping, primary screen, pHLuorin cytosolic pH fluorescence | response, % at 10 µM | S. cerevisiae | actives 0.37% (n = 350,000); in the data active means response mostly above about 7.3%, no sharp cut-off; inactive means mostly below about 5.4%; further: actives read high
VLA-4 allo CP: retest of VLA-4 allosteric modulators, confirmation, cell-based, cherry-picked plates, U937, HUTS-21 LIBS antibody | shares compounds with VLA-4 inh | U937 cells, HUTS-21 LIBS mAb binding, flow cytometry; LDV ligand present at threefold Kd | inhibition, % at 6.7 µM | actives 2% (n = 1,300); in the data active means inhibition above about 40%
Each line names hits and unclear results; the compound was inactive in the other large screens (follow-up assays come after a bar, where shown). Rows were chosen to be rich in hits. Some 2.2% of all compounds tested hit in one or more screens of this group.

COc1ccc(S(=O)(=O)CC(=O)c2cc(C)c(O)c(C)c2)cc1	VLA-4 inh 50 | VLA-4 allo CP inactive
Cc1ccc(-c2nc(-c3ccccc3)no2)cc1	VLA-4 inh 95 | VLA-4 allo CP inactive
COc1cc2oc(=O)ccc2cc1[C@@H](O)[C@@H]1OC(C)(C)OC1(C)C	none (no result: MEX-5 binding)
CCOC(=O)C(NC(=O)c1cccc(Cl)c1)(Nc1nnc(C)s1)C(F)(F)F (centres undefined)	none | VLA-4 allo CP inactive
COC(=O)c1ccccc1NC(=O)C1CCN(C(=O)c2cc(OC)c(OC)c(OC)c2)CC1	none | VLA-4 allo CP inactive
CCC(C(=O)OCC(=O)Nc1c(C)n(C)n(-c2ccccc2)c1=O)c1ccccc1 (centres undefined)	none | VLA-4 allo CP inactive
CCCNC(=O)Cn1c(=O)oc2cc(S(=O)(=O)N3CCCC3)ccc21	VLA-4 inh 57 | VLA-4 allo CP inactive
O=C1c2cccc3c([N+](=O)[O-])ccc(c23)C(=O)N1Cc1cccnc1	none (no result: VLA-4 inh)
Cc1ccc(NC(=O)C2CCN(C(=O)c3ccccc3C)CC2)nc1	none | VLA-4 allo CP inactive
COc1cc2c(cc1OC)C(c1cccc(Br)c1)CC(=O)N2 (centres undefined)	none
COc1cccc(CNC(=O)CCCn2nc(C)c3c(C)n(-c4ccc(C)cc4)nc3c2=O)c1OC	none
O=S(=O)(NC1=NCCCCC1)c1ccc(F)cc1F	none (no result: MEX-5 binding)
O=C(Cc1ccc2c(c1)OCCO2)Nc1cc(Cl)ccc1N1CCOCC1	none (no result: VLA-4 inh, MEX-5 binding, JMJD2C inh)
Cc1ccc(S(=O)(=O)N2[C@@H](c3ccc(F)cc3)C(C(=O)O)=C[C@H]2CC2CCCC2)cc1	none (no result: MEX-5 binding) | VLA-4 allo CP inactive
CCc1ccccc1NC(=O)C1C2C=CC(O2)C1C(=O)O (centres undefined)	none
COc1ccc(OCCCC(=O)NNC(=O)c2ccncc2)cc1	none
Cc1cc(NC(=O)Cn2c(=O)oc3ccccc32)no1	none (no result: MEX-5 binding) | VLA-4 allo CP inactive
CCc1ccc([C@H]2C(C(=O)O)=C[C@@H](CC3CCCC3)N2S(=O)(=O)c2ccc(C)cc2)cc1	none (no result: MEX-5 binding, JMJD2C inh) | VLA-4 allo CP inactive
Cc1cccc(NC(=O)c2cnn(-c3ccc(F)cc3)c2C2CCNCC2)c1C	none
Cc1ccc(-c2nn3c(C)nnc3c3ccccc23)cc1S(=O)(=O)N1CCN(CCO)CC1	none | VLA-4 allo CP inactive
COc1ccc(-c2nnc3ccc(SCC(N)=O)nn23)cc1OC	none
Cc1ccc(Oc2cnc3ccccc3n2)cc1	VLA-4 inh 53 | VLA-4 allo CP inactive
C[C@H](CO)N1C[C@H](C)[C@H](CN(C)C(=O)c2ccccc2)OCc2cnnn2CCCC1=O	none (no result: VLA-4 inh, MEX-5 binding, JMJD2C inh)
CC(C)(C)OC(=O)n1cc(C(=O)c2ccccc2O)cn1	VLA-4 inh 50 | VLA-4 allo CP inactive
O=C(COC(=O)[C@H](Cc1ccccc1)NC(=O)c1ccco1)Nc1ccccc1OC(F)F	none (no result: MEX-5 binding)
COc1ccccc1CCNC(=O)C1CCC(=O)N(Cc2ccccc2OC)C1 (centres undefined)	none
CC(C)[C@@H]1CN=C(N)N1C[C@@H]1CCCN1C[C@H](C)N1C[C@@H](Cc2ccccc2)N(CCc2ccc(Cl)c(Cl)c2)C1=N	VLA-4 inh 53 (no result: MEX-5 binding, JMJD2C inh) | VLA-4 allo CP inactive
CC(C)[C@H](NC(=O)OCc1ccccc1)C(=O)NCc1ccccc1	none | VLA-4 allo CP inactive
S=C(NCCC(c1ccccc1)c1ccccc1)Nc1cccc(Cl)c1	VLA-4 inh 93.4 | VLA-4 allo CP inactive
C=CCn1c(C)cc(C2=NNC(=NC(C)(C)C)SC2)c1C	none | VLA-4 allo CP inactive
Cc1c(NC(=O)CCC(=O)N2CCCCC2)c(=O)n(-c2ccccc2)n1C	none | VLA-4 allo CP inactive
COCCn1c(-c2ccco2)nc2nc3ccccc3nc21	VLA-4 inh 92 | VLA-4 allo CP inactive
Cc1ccc(CN2CCN(Cc3cn[nH]c3C3CCCCC3)CC2CCO)cc1 (centres undefined)	none
Cc1ccc(NC(=O)CSc2nn(-c3ccccc3)c(=S)s2)cc1S(=O)(=O)N(C)C	none | VLA-4 allo CP inactive
Cc1nc2cc(-c3ccc(Cl)cc3)nn2c(C)c1CCC(=O)NCc1ccco1	VLA-4 inh 52 | VLA-4 allo CP inactive
CC(Sc1nnc(-c2ccco2)n1C)C(=O)N(C)C1CCCCC1 (centres undefined)	none
Cc1ccc(-c2nnc3ccc(SC(C)C(=O)O)nn23)cc1 (centres undefined)	none | VLA-4 allo CP inactive
c1ccc(-c2nn3cnnc3c3ccccc23)cc1	none | VLA-4 allo CP inactive
COc1ccc(S(=O)(=O)N2CCCC(C(=O)NCc3cccnc3)C2)cc1OC (centres undefined)	VLA-4 inh 51 | VLA-4 allo CP inactive
COc1ccc(/C=C\C(=O)NCc2ccc3c(c2)cc(C)n3C)cc1OC	VLA-4 inh 58.1 | VLA-4 allo CP inactive
Cc1cc(C(=O)CN2CCCC(C)C2)c(C)n1-c1ccc(F)cc1 (centres undefined)	none | VLA-4 allo CP inactive
CCOC(=O)C1=CCC(c2ccc(C)cc2)N(S(=O)(=O)c2ccc(C)cc2)C1 (centres undefined)	none (no result: VLA-4 inh, MEX-5 binding, JMJD2C inh, V-ATPase pH)
Cc1ccc(Cc2c(-c3ccc(C)cc3)nc3c(Cl)cc(C(F)(F)F)cn23)cc1	none (no result: VLA-4 inh, MEX-5 binding, JMJD2C inh, V-ATPase pH)
Cc1cc2nc3c(c(=O)n2[nH]1)CCCC3	VLA-4 inh 91.2 | VLA-4 allo CP inactive
CCCc1cc(=O)[nH]c(-n2[nH]c3c(c2=O)CCCC3)n1	none | VLA-4 allo CP inactive
O=C(N1CCOCC1)N1CCC(NC(=O)C23CC4CC(CC(C4)C2)C3)CC1	VLA-4 inh 52.3 | VLA-4 allo CP inactive
Cc1ccc(-c2nn3c(C)nnc3c3ccccc23)cc1S(=O)(=O)NCCO	none | VLA-4 allo CP inactive
Cc1ccc(-c2nnn(CC(=O)NC(=O)NC3CCCCC3)n2)cc1	none (no result: VLA-4 inh, MEX-5 binding, JMJD2C inh)
N#Cc1ccc(NC(=O)c2cc(S(=O)(=O)N3CCOCC3)ccc2N2CCCC2)cc1	none
Cc1ccc(C(=O)N2CCC(C(=O)NC3CCCCCC3)CC2)cc1	none
COc1ccc(-c2nnc3ccc(SCC(=O)NCc4ccco4)nn23)cc1OC	none | VLA-4 allo CP inactive
CCn1c(SCC(=O)Nc2ccc(Br)cn2)nnc1C1CC1	none
COc1cc2c(cc1OC)CN(C(=O)CN1CCN(S(=O)(=O)c3ccccc3)CC1)CC2	none
CCC(C)NC(=O)c1ccccc1NC(=O)COc1ccc(OC)cc1 (centres undefined)	none (no result: VLA-4 inh) | VLA-4 allo CP inactive
COc1cc(CCCN2C(=O)C(=O)NC[C@@H]2CCCCN)cc(OC)c1OC	none | VLA-4 allo CP inactive
CCOC(=O)C1(S(=O)(=O)c2ccc(Cl)cc2)CCN(Cc2ccc(C)cc2)CC1	none | VLA-4 allo CP inactive
Cc1ccccc1C(=O)N1CCC(C(=O)Nc2ccccc2Cl)CC1	none | VLA-4 allo CP inactive
COc1ccc(C(=O)N2CCC(C(=O)Nc3ccc(OC)c(OC)c3)CC2)cc1	none | VLA-4 allo CP inactive
COc1ccc(/C=N/N=C2/NC(=O)CC(C(=O)O)S2)cc1 (centres undefined)	none
Cc1cccc(NC(=O)C2CCN(C(=O)c3ccc(Cl)cc3)CC2)n1	none | VLA-4 allo CP inactive
